{"source": "paper PMC8384837", "about": "“Expanding the binding specificity for RNA recognition by a PUF domain”", "assay_in_all_cases": "yeast three-hybrid, YBZ-1, SC-Leu-His + 0.5 mM 3-AT, 4 days", "settings_in_all_cases": "tags: N-Gal4 AD-HA kept; label: inside an RPR1-promoter hybrid RNA with tandem MS2 sites; ssRNA", "key": {"[1]": {"molecular_target": "PUM1 PUF domain R1-RRQ (Homo sapiens, UniProt Q14671 828-1176, S863R)", "sequence (Q14671 828-1176 S863R)": "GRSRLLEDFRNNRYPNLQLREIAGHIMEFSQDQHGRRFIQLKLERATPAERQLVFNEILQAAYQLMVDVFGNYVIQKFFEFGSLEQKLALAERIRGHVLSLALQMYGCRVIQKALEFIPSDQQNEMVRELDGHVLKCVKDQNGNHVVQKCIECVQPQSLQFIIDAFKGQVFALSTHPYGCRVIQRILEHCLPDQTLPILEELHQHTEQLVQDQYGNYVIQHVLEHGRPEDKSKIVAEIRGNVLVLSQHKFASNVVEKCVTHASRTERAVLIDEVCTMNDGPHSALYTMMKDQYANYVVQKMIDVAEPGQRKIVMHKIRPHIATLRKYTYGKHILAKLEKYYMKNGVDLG", "procedure,_shortened": "(§1)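 Repeat regions from input (SC-Leu) and selection (SC-Leu-His + 0.5 mM 3-AT) plates were PCR-amplified and Illumina-sequenced after four days of growth. The cells were strain YBZ-1 with a LexA–MS2 coat fusion and a HIS3 reporter, co-expressing Pumilio-1 PUF domain libraries and matching RNA elements from a centromeric plasmid. The interaction score is the log change in variant frequency from input to selection, taken in log2 with a pseudocount of 1 for absent variants.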"}, "[2]": {"molecular_target": "PUM1 PUF domain R1-VWR (Homo sapiens, UniProt Q14671 828-1176, S863V;R864W;Q867R)", "procedure,_shortened": "as §1"}, "[3]": {"molecular_target": "PUM1 PUF domain R8-FYF (Homo sapiens, UniProt Q14671 828-1176, N1122F;Q1126F)", "procedure,_shortened": "as §1"}, "[4]": {"molecular_target": "PUM1 PUF domain R8-YFR (Homo sapiens, UniProt Q14671 828-1176, N1122Y;Y1123F;Q1126R)", "procedure,_shortened": "as §1"}, "[5]": {"molecular_target": "T1, PUM1 PUF domain R6-WWR (Homo sapiens, UniProt Q14671 828-1176, N1043W;Y1044W;Q1047R)", "T1 sequence": "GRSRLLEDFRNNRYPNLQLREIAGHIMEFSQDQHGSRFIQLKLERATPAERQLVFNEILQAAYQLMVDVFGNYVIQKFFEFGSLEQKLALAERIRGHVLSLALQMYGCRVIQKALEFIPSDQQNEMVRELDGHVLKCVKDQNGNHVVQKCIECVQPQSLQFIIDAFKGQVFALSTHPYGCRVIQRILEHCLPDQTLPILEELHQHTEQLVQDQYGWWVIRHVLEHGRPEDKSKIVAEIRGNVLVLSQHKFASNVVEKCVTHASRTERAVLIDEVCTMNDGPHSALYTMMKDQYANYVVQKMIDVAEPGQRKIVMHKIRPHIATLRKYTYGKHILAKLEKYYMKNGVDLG", "procedure,_shortened": "as §1"}, "[6]": {"molecular_target": "PUM1 PUF domain R3-RPK (Homo sapiens, UniProt Q14671 828-1176, C935R;R936P;Q939K)", "procedure,_shortened": "as §1"}, "[7]": {"molecular_target": "PUM1 PUF domain R7-QCK (Homo sapiens, UniProt Q14671 828-1176, S1079Q;N1080C;E1083K)", "procedure,_shortened": "as §1"}, "[8]": {"molecular_target": "PUM1 PUF domain R5-QRR (Homo sapiens, UniProt Q14671 828-1176, C1007Q;Q1011R)", "sequence (Q14671 828-1176 C1007Q/Q1011R)": "as the sequence (Q14671 828-1176 S863R) above, with R36S, C180Q, Q184R counted along it", "procedure,_shortened": "as §1"}, "[9]": {"molecular_target": "PUM1 PUF domain R4-WSS (Homo sapiens, UniProt Q14671 828-1176, N971W;H972S;Q975S)", "sequence (Q14671 828-1176 N971W/H972S/Q975S)": "as the sequence (Q14671 828-1176 S863R) above, with R36S, N144W, H145S, Q148S counted along it", "procedure,_shortened": "as §1"}, "[10]": {"molecular_target": "PUM1 PUF domain R4-ANT (Homo sapiens, UniProt Q14671 828-1176, N971A;H972N;Q975T)", "procedure,_shortened": "as §1"}, "[11]": {"molecular_target": "PUM1 PUF domain R4-WAW (Homo sapiens, UniProt Q14671 828-1176, N971W;H972A;Q975W)", "sequence (Q14671 828-1176 N971W/H972A/Q975W)": "as the sequence (Q14671 828-1176 S863R) above, with R36S, N144W, H145A, Q148W counted along it", "procedure,_shortened": "as §1"}}, "data": [{"sequence": "GGCUAGAACUAGUGGAUCCCCCGGCGCCCGGCGGCUCGAGCCCGGGUAAGUGUAAAUCGUCUGCAUGCCGCCGGGCGCCAUGCCUGCAGGUCGACUCUAGAAAACAUG", "values": [{"measurement": "binding signal", "setting": "[1]", "result": "5.5 log2 enrichment (interaction score)"}, {"measurement": "binding signal", "setting": "[2]", "result": "1.8 log2 enrichment (interaction score)"}]}, {"sequence": "GGCUAGAACUAGUGGAUCCCCCGGCGCCCGGCGGCUCGAGCCCGGGUAAGCGUAAAUAGUCUGCAUGCCGCCGGGCGCCAUGCCUGCAGGUCGACUCUAGAAAACAUG", "values": [{"measurement": "binding signal", "setting": "[3]", "result": "2.55 log2 enrichment (interaction score)"}, {"measurement": "binding signal", "setting": "[4]", "result": "5.19 log2 enrichment (interaction score)"}]}, {"sequence": "GGCUAGAACUAGUGGAUCCCCCGGCGCCCGGCGGCUCGAGCCCGGGUAAGUGUAAAUUGUCUGCAUGCCGCCGGGCGCCAUGCCUGCAGGUCGACUCUAGAAAACAUG", "values": [{"measurement": "binding signal", "setting": "[1]", "result": "4.29 log2 enrichment (interaction score)"}, {"measurement": "binding signal", "setting": "[2]", "result": "2.37 log2 enrichment (interaction score)"}]}, {"sequence": "GGCUAGAACUAGUGGAUCCCCCGGCGCCCGGCGGCUCGAGCCCGGGUAAGUGAAAAUAGUCUGCAUGCCGCCGGGCGCCAUGCCUGCAGGUCGACUCUAGAAAACAUG", "values": [{"measurement": "binding signal", "setting": "[5]", "result": "2.69 log2 enrichment (interaction score)"}]}, {"sequence": "GGCUAGAACUAGUGGAUCCCCCGGCGCCCGGCGGCUCGAGCCCGGGUAAGUGUAAUUAGUCUGCAUGCCGCCGGGCGCCAUGCCUGCAGGUCGACUCUAGAAAACAUG", "values": [{"measurement": "binding signal", "setting": "[6]", "result": "4.23 log2 enrichment (interaction score)"}]}, {"sequence": "GGCUAGAACUAGUGGAUCCCCCGGCGCCCGGCGGCUCGAGCCCGGGUAAGUCUAAAUAGUCUGCAUGCCGCCGGGCGCCAUGCCUGCAGGUCGACUCUAGAAAACAUG", "values": [{"measurement": "binding signal", "setting": "[7]", "result": "3.12 log2 enrichment (interaction score)"}]}, {"sequence": "GGCUAGAACUAGUGGAUCCCCCGGCGCCCGGCGGCUCGAGCCCGGGUAAGUGUGAAUAGUCUGCAUGCCGCCGGGCGCCAUGCCUGCAGGUCGACUCUAGAAAACAUG", "values": [{"measurement": "binding signal", "setting": "[8]", "result": "3 log2 enrichment (interaction score)"}]}, {"sequence": "GGCUAGAACUAGUGGAUCCCCCGGCGCCCGGCGGCUCGAGCCCGGGUAAGUGUAUAUAGUCUGCAUGCCGCCGGGCGCCAUGCCUGCAGGUCGACUCUAGAAAACAUG", "values": [{"measurement": "binding signal", "setting": "[9]", "result": "4.4 log2 enrichment (interaction score)"}, {"measurement": "binding signal", "setting": "[10]", "result": "2.52 log2 enrichment (interaction score)"}, {"measurement": "binding signal", "setting": "[11]", "result": "4.31 log2 enrichment (interaction score)"}]}]}
